According to PubChem BioAssay:
Active and inactive are the calls of the source.

How the values were obtained:
[1] = binders of probe aFSTL3 on microarray, primary screen, stem cell growth factor project, biochemical, small-molecule microarray, fluorescence 635/667 (AID 1064); details: higher = more signal;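 note: measures binding of the biotinylated anti-FSTL3 antibody to printed compounds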
[2] = binders from COS7 lysate, DM2A8 probe, primary screen, torsin A project, cell lysate, small-molecule microarray, fluorescence 635/667 (AID 1065); details: higher = more signal, COS7 lysate expressing mutant human TOR1A
[3] = binders of probe aFGF2 on microarray, primary screen, stem cell growth factor project, biochemical, small-molecule microarray, fluorescence 635/667 (AID 1067); details: higher = more signal;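 note: measures binding of biotinylated aFGF2 protein to printed compounds on slides; z-score merges feature fluorescence and signal-to-noise across triplicate slides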
[4] = binders of probe aFGF10 on microarray, primary screen, stem cell growth factor project, biochemical, small-molecule microarray, fluorescence 635/667 (AID 1071); details: higher = more signal;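 note: score merges 667 nm spot intensity and signal to noise from triplicate slides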
[5] = target: Neurogenic locus notch homolog protein 2 (Homo sapiens) (UniProt Q04721); test: Notch2 binders on small-molecule microarrays, primary screen, biochemical, small-molecule microarray, 635 nm fluorescence, stem cell growth factors (AID 1073); details: Notch2 binding, higher = more signal
[6] = target: Pro-neuregulin-1, membrane-bound isoform (Homo sapiens) (UniProt Q02297); test: NRG1 binders on small-molecule microarrays, primary screen, psychiatric disease protein project, biochemical, small-molecule microarray, fluorescence 635/667 (AID 1075); details: NRG1 binding, 635 nm fluorescence, higher = more signal;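 note: score combines 667 nm spot fluorescence with signal to noise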
[7] = tested on: Neuregulin-1 EGF-like domain; test: binders of neuregulin-1 EGF-like domain, primary screen, biochemical, small-molecule microarray, 635 nm fluorescence (AID 1081); details: small-molecule microarray binding, higher = more signal;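 note: binding of the protein to compounds printed on small-molecule microarray slides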
[8] = FRG1 promoter luciferase signal modulators, primary screen, FRG1 inhibition for FSHD, cell-based, C2C12 myotubes, firefly/Renilla luciferase, luminescence (AID 1084); details: higher = more signal, called active from +8 up or from −8 down
[9] = binders of probe aFST on microarray, primary screen, stem cell growth factor project, biochemical, small-molecule microarray, fluorescence 635/667 (AID 1086); details: higher = more signal;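 note: score merges 667 nm fluorescence with signal-to-noise of each printed compound spot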
[10] = binders of probe aHhip on microarray, primary screen, stem cell growth factor project, biochemical, small-molecule microarray, fluorescence 635/667 (AID 1087); details: higher = more signal;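 note: score merges spot fluorescence at 667nm with spot signal to noise ratio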
[11] = tested on: PRMT1 (protein arginine N-methyltransferase 1); test: PRMT1 binders on small-molecule microarrays, primary screen, biochemical, small-molecule microarray, 635 nm fluorescence (AID 1088); details: small-molecule microarray binding, higher = more signal;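 note: binding of Prmt1 protein to compounds spotted on small-molecule microarray slides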
[12] = yeast growth modulation, basal conditions, primary screen, YJM789 clinical isolate, OD600, 24 h (AID 1089);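 note: growth of clinical yeast isolate S. cerevisiae YJM 789 seeded 1000 cells per well; test concentration not given here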; details: S. cerevisiae YJM789 growth, higher = more signal, called active from +8 up or from −8 down
[13] = fission yeast growth modulation, primary screen, strain 972, OD600, 24 h, no modulator (AID 1090);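 note: basal condition with compound alone and no growth modifier present; test concentration not given here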; details: S. pombe 972 growth, higher = more signal, called active from +8 up or from −8 down
[14] = S. cerevisiae growth modulation with rapamycin, primary screen, strain BY4716, OD600, 96 h (AID 1091); details: higher = more signal, called active from +8 up or from −8 down; note: test concentration not given here
[15] = target: Torsin-1A-interacting protein 2 (Homo sapiens) (UniProt Q8NFQ8); test: LULL1 binders on small-molecule microarray, primary screen, cell lysate, human LULL1 lysate, 635/667 nm fluorescence (AID 1092); details: hLULL1 lysate binding, 635 nm fluorescence, higher = more signal;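 note: probe is lysate of COS7 cells overexpressing human LULL1; score merges per-feature 667 nm fluorescence with signal-to-noise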
[16] = E. coli growth modulation, two-sided OD650, primary screen, E. coli filamentation project, strain DRC41, 24 h (AID 1093); details: OD650, 24 h, higher = more signal, called active from +8 up or from −8 down;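 note: MC1000 strain lacking acrAB efflux and sulA so SOS filamentation is blocked; test concentration not given here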
[17] = small-molecule microarray binders of probe aLefty2, primary screen, biochemical, biotinylated probe, 635/667 nm fluorescence (AID 1094); details: higher = more signal;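 note: score merges spot fluorescence near 667 nm with spot signal-to-noise ratio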
[18] = tested on: Noggin (protein binding on small-molecule microarray); test: Noggin binders on small-molecule microarray, primary screen, biochemical, 635/667 nm fluorescence (AID 1095); details: 635 nm fluorescence, higher = more signal;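 note: score merges 667 nm feature fluorescence with signal to noise over triplicate slides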
[19] = target: Neurogenic locus notch homolog protein 3 (Homo sapiens) (UniProt Q9UM47); test: NOTCH3 binders on small-molecule microarray, primary screen, biochemical, 635/667 nm fluorescence (AID 1096); details: NOTCH3 binding, 635 nm fluorescence, higher = more signal
[20] = small-molecule microarray binders of probe aEGFR, primary screen, biochemical, biotinylated probe, 635/667 nm fluorescence (AID 1097); details: higher = more signal;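 note: probe is a biotinylated anti-EGFR antibody binding compounds printed on slides; score combines fluorescence near 667 nm and signal to noise of each spot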

Sequence of Neurogenic locus notch homolog protein 2 (Homo sapiens) (Q04721 whole entry, looked up, canonical isoform): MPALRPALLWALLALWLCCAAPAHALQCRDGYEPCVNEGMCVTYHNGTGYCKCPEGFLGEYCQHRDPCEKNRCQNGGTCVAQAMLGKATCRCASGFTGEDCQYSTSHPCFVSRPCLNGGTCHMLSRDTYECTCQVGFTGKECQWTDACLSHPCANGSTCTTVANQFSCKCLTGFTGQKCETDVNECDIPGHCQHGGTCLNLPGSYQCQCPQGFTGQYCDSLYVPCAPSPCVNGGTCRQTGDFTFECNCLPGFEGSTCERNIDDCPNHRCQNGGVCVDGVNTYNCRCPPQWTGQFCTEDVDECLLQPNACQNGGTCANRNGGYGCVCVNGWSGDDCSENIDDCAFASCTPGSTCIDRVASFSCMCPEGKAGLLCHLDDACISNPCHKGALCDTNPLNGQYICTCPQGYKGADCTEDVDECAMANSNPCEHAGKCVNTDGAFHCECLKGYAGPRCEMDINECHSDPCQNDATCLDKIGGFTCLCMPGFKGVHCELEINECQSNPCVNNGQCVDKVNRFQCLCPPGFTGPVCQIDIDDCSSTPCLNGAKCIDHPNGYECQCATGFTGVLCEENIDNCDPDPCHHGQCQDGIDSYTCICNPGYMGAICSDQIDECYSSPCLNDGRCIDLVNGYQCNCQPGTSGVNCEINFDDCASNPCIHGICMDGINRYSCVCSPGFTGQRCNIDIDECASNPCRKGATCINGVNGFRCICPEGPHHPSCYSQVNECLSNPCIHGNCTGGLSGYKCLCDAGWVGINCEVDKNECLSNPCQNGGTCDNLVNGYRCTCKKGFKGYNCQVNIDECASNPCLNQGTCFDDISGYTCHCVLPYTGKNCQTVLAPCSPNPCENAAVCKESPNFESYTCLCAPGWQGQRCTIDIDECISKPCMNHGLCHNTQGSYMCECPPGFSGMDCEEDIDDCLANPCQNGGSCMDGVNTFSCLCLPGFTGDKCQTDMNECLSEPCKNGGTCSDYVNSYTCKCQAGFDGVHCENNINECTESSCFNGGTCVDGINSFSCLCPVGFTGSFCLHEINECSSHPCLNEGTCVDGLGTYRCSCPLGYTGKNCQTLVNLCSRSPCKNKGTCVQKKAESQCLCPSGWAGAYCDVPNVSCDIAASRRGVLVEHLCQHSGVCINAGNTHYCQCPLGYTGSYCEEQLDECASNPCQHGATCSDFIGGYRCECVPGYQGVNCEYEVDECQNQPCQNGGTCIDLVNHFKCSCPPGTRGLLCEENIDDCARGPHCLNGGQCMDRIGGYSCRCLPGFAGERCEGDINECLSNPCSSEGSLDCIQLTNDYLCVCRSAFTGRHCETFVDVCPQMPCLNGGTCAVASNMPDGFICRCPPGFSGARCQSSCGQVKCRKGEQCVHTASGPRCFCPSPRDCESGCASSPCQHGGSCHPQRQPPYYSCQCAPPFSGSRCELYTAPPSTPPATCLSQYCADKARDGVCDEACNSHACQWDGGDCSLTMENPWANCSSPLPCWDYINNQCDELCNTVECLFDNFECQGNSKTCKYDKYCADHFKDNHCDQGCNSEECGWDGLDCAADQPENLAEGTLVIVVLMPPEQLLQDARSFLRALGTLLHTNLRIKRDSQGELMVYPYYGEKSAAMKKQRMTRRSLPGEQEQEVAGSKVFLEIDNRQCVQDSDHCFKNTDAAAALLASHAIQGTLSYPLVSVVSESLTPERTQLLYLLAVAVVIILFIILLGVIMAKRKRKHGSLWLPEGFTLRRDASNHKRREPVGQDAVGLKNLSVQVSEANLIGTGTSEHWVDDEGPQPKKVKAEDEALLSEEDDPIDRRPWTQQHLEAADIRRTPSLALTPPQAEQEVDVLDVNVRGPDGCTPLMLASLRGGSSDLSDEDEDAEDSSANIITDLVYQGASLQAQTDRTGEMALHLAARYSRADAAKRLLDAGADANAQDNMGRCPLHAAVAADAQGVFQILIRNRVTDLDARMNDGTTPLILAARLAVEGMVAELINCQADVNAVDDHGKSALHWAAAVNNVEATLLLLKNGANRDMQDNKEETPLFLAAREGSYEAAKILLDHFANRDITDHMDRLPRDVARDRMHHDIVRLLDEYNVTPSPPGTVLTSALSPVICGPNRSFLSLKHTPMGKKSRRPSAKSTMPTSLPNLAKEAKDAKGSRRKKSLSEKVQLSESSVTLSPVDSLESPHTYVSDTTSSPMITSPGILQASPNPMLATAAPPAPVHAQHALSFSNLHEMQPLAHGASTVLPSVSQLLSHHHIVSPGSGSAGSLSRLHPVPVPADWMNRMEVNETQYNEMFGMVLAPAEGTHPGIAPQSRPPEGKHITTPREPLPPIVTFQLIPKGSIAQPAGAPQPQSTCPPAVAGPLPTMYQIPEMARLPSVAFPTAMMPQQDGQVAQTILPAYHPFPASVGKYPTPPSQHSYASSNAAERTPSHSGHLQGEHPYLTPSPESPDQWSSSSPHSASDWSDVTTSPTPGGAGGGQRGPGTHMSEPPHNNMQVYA
Sequence of Pro-neuregulin-1, membrane-bound isoform (Homo sapiens) (Q02297 whole entry, looked up, the tested form may be a part, canonical isoform): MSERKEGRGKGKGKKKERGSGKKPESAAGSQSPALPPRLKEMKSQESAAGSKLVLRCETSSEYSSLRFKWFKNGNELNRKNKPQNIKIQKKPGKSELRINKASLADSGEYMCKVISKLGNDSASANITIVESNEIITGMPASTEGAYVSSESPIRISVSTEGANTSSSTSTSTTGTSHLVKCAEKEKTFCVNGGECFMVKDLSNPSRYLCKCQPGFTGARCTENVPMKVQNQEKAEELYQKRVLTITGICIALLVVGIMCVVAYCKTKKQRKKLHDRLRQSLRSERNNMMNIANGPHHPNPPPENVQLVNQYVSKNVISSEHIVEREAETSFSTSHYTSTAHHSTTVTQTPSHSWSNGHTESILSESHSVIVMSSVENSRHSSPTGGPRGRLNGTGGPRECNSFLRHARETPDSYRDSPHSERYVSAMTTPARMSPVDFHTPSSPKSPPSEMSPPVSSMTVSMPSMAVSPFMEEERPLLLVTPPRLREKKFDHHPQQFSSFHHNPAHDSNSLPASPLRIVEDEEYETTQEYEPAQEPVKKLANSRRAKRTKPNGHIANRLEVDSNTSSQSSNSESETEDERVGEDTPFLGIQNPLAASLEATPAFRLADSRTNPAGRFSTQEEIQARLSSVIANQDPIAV
Sequence of Torsin-1A-interacting protein 2 (Homo sapiens) (Q8NFQ8 whole entry, looked up): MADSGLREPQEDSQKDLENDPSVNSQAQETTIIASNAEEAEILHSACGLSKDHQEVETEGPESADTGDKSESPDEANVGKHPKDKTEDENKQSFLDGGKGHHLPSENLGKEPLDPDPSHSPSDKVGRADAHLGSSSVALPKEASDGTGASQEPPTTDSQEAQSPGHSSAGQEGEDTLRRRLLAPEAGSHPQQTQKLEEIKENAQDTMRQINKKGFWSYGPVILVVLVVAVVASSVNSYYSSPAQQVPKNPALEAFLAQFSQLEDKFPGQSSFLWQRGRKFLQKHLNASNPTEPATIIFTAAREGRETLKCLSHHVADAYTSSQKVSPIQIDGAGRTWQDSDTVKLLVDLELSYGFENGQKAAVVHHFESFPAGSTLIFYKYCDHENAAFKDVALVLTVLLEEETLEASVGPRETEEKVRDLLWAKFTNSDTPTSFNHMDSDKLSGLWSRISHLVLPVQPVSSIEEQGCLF

Compound	composite z-score [1]	composite z-score [2]	composite z-score [3]	composite z-score [4]	composite z-score [5]	composite z-score [6]	composite z-score [7]	z-score [8]	composite z-score [9]	composite z-score [10]	composite z-score [11]	z-score [12]	z-score [13]	z-score [14]	composite z-score [15]	z-score [16]	composite z-score [17]	composite z-score [18]	composite z-score [19]	composite z-score [20]
CC(CCN1CCCCc2nc(C)c(C)cc21)=NOC(C)CN1CCCCc2nc(C)c(C)cc21 (stereo not given)	-0.275	1.93	-0.15	0.682	1.48	0.963	1.28	0.748 (inactive)	0.907	0.0174	1.52	-1.32 (inactive)	-1.49 (inactive)	0.187 (inactive)	2.37	-0.0919 (inactive)	-0.0101	1.04	1.07	0.272
CC(=O)OC[C@H]1O[C@H](CCON=C(C)CCC(=O)OC[C@H]2O[C@H](C#Cc3ccccc3)C=C[C@@H]2Oc2ccc(C)cc2)C=C[C@@H]1OC(C)=O	-0.41	0.703	-0.12	0.479	-0.126	0.0383	0.359	0.718 (inactive)	0.265	-0.132	0.269	-0.465 (inactive)	-0.0797 (inactive)	-0.579 (inactive)	0.719	0.554 (inactive)	-0.181	0.465	-0.0894	0.0567
O=C(NN=C1C[C@@H](O)[C@@H](O)[C@@H]2[C@@H]3C(=O)N(c4cccc(Oc5ccccc5)c4)C(=O)[C@@H]3CC[C@@H]12)OCc1ccccc1	0.103	-0.336	-0.0891	0.0457	0.222	0.259	-0.157	0.31 (inactive)	0.274	0.2	0.633	0.909 (inactive)	0.588 (inactive)	0.281 (inactive)	1.46	0.108 (inactive)	-0.0345	0.635	0.0096	-0.124
CC[C@@H](c1ccccc1)n1c(=O)n2n(c1=O)[C@H]1[C@H](O)[C@@H]3O[C@@H]3C(=NOCC=C(C)CCC=C(C)C)[C@H]1CC2	-0.415	0.138	-0.102	0.471	0.8	0.8	0.89	-0.0545 (inactive)	0.572	-0.169	1.23	0.676 (inactive)	0.052 (inactive)	1.28 (inactive)	1.54	-0.327 (inactive)	-0.137	1.33	0.955	0.14
CC(C)=CCCC(C)=CCON=C1C[C@@H](O)[C@@H](O)[C@@H]2[C@@H]3C(=O)N(C[C@@H]4CCCO4)C(=O)[C@@H]3CC[C@@H]12	-0.518	1	-0.134	0.84	0.449	0.614	1.08	-0.24 (inactive)	0.28	0.0749	1.54	-0.224 (inactive)	0.574 (inactive)	-0.618 (inactive)	2.34	0.325 (inactive)	-0.133	1.3	1.01	-0.0556
C#CCCCON=C1C[C@@H](O)[C@@H](O)[C@@H]2[C@@H]3C(=O)N(Cc4ccccc4)C(=O)[C@@H]3CC[C@H]12	-0.304	0.251	-0.116	0.317	0.69	0.197	-0.0787	-0.0765 (inactive)	0.149	-0.169	0.0491	-0.609 (inactive)	-0.216 (inactive)	-1.49 (inactive)	-0.172	-0.0603 (inactive)	-0.0294	0.407	0.297	-0.102
CCCCCCc1nc(CCCc2cc3c(c(CCCCCC)n2)[Si](C(C)C)(C(C)C)O[C@H]3c2ccccc2)cc2c1[Si](C(C)C)(C(C)C)O[C@H]2c1ccccc1	-0.342	-0.244	-0.109	-0.217	-0.253	-0.47	-0.744	-0.364 (inactive)	0.163	-0.277	0.0913	-0.449 (inactive)	-0.643 (inactive)	-0.146 (inactive)	-0.769	-1.43 (inactive)	-0.233	0.522	0.279	-0.11
CCCC[C@H]1OB(O)C[C@H]2C1=C(C)C[C@H]1C(=O)N(C)C(=O)[C@H]12	-0.626	0.441	-0.0562	0.719	1.09	0.053	0.938	-0.252 (inactive)	0.349	-0.156	0.95	-0.334 (inactive)	-0.698 (inactive)	-0.762 (inactive)	1.2	-0.889 (inactive)	-0.166	0.622	0.959	-0.12
CCOC(=O)NN=C1C[C@@H](O)[C@@H](O)[C@@H]2[C@@H]3C(=O)N(CC)C(=O)[C@@H]3CC[C@@H]12	-0.415	0.377	-0.0355	0.72	0.797	-0.008	0.672	0.323 (inactive)	0.713	-0.201	0.268	-0.846 (inactive)	0.0572 (inactive)	-0.293 (inactive)	1.31	-0.319 (inactive)	-0.176	0.299	0.905	0.0082
COC(=O)[C@@]1(Cc2ccc(OC)cc2)[C@H]2c3cc(C(=O)N4CCCC4)n(Cc4cc(F)c(F)c(F)c4)c3C[C@H]2CN1C(=O)c1ccccc1	2.91	1.05	0.746	1.19	1.82	1.62	1.19	-0.104 (inactive)	3.01	1.88	1.25	0.68 (inactive)	1.39 (inactive)	7.41 (inactive)	3.39	-1.19 (inactive)	1.44	-0.131	1.01	1.17
